An excerpt weighted towards active compounds, which were near 3.8% of everything screened.
FAS-TE inh: FAS thioesterase domain inhibitors, primary screen, biochemical, fluorescence intensity, uHTS | Fatty acid synthase (Homo sapiens), P49327 | recombinant FAS-TE, OMFH fluorogenic substrate, fluorescence endpoint | inhibition, % at 15 µM | actives 0.67% (n = 360,000) | AID 602261, 2012;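 active = compounds whose normalised, plate-corrected inhibition of enzyme fluorescence in the single-dose primary screen is 50% or more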
SUMO Mot1 rescue: yeast Mot1-301 growth rescue at high temperature, primary screen, SUMOylation pathway inhibitor project, S. cerevisiae, ATP luminescence, 38.5C; S. cerevisiae Mot1-301 growth rescue; percent above DMSO median, 100 means doubled; growth rescue, % at 18.8 µM; actives 1% (n = 320,000); AID 2716, 2010;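 active = every valid replicate shows activation above 250% relative to neutral control wells; inactive = the rest, any valid replicate at or below 250%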
aDG glyco up: activators of alpha-DG glycosylation, primary screen, uHTS, Pro5-aDG cells, AlphaScreen; alpha-DG glycosylation AlphaScreen (IIH6); 0% Pro5, 100% B10-LARGE cell signal; activation, % at 10 µM; actives 0.22% (n = 360,000); AID 624168, 2012;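 active = activation of at least 8% versus controls, or a plate z-score of at least 8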;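 also: Pro5 are CHO cells carrying HIG-tagged alpha-DG that lacks glycosylation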
H9c2 protect: cardioprotection against H2O2-induced cell death, primary screen, uHTS, H9c2 cells, ATPLite luminescence; H9c2 cardiomyocytes, H2O2 injury protection, 2 h; protection from H2O2 cell death, % at 20 µM; actives 0.63% (n = 360,000); AID 588492, 2011;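 active = compounds giving at least 50% protection of heart cells from peroxide-induced death in the single-dose screen, raw or plate-pattern-corrected value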
MPTP block: mitochondrial permeability transition pore inhibitors, primary screen, biochemical, isolated mouse mitochondria, absorbance; Ca2+ swelling absorbance, 30 min; inhibition, % at 10 µM; actives 1.4% (n = 360,000);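 active = inhibition of 50% or more, scaled per plate between neutral and stimulator controls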
CR mimetic SO: reduction of superoxide in aged yeast, primary screen, HTS; superoxide response (% of plate mean), % at 10 µM; S. cerevisiae aged cells, superoxide DHE fluorescence; active compounds read low; actives 0.18% (n = 330,000); AID 2690, 2010;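 active = superoxide response under a set limit, about three screen SD below normal, cut at about 65% in these data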;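 also: yeast aged for seven days with compound at 30 °C before DHE staining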
A number is an active result; – = inactive; · = no result given; ! = repeats disagree.

SMILES	FAS-TE inh	SUMO Mot1 rescue	aDG glyco up	H9c2 protect	MPTP block	CR mimetic SO
CCOc1ccc(-c2nnc(N(CC)C(=O)C3CCC3)s2)cc1	–	–	–	–	–	–
O=C(NCCN1CCC(n2c(=O)[nH]c3ccccc32)CC1)N1c2ccccc2Sc2ccccc21	–	·	–	·	–	·
Fc1cccc(Nc2nc3ccccc3n3nnnc23)c1	–	–	–	–	–	–
CN1CCc2c(sc(NC(=O)c3ccc(S(=O)(=O)N4CCCCCC4)cc3)c2C(N)=O)C1	–	–	33	–	–	–
CCCn1c(N)c(C(=O)CN(C)CC(=O)Nc2ccccc2C(F)(F)F)c(=O)[nH]c1=O	–	·	–	–	–	–
O=C(c1cc(-c2ccncc2)nc2ccc(Br)cc12)N1CCN(Cc2ccc3c(c2)OCO3)CC1	–	–	–	66	–	–
O=C(O)c1cccc(Nc2nc3ccccc3nc2NS(=O)(=O)c2cccs2)c1	–	–	–	–	–	–
CCOC(=O)c1ccccc1NC(=O)C1CC(=O)N(C2CCCC2)C1 (configuration not stated)	–	·	–	–	–	·
COc1ccccc1N(C)S(=O)(=O)c1ccc(C(=O)OCC(=O)c2c[nH]c3ccccc23)cc1	–	–	–	–	–	–
COc1ccc(C(=O)/C=C2\Sc3ccccc3N2C)cc1	–	–	–	–	–	–
CN(C(=O)CSc1nc2c(c(=O)[nH]1)CCCC2)C1CCCCC1	–	–	–	63	–	–
CCOC(=O)c1ccccc1NC(=O)C1=COCCO1	–	–	–	–	–	–
N=C1c2ccccc2CN1NC(=O)CC12CC3CC(CC(C3)C1)C2	–	–	–	–	–	56
Cc1ccc(S(=O)(=O)NNC(=O)CCC(=O)Nc2ccc(C)c(C)c2)cc1	–	350	–	–	–	–
Brc1ccc(C2=CSC3=NCCN23)cc1	–	–	–	–	–	–
Cc1ccc(S(=O)(=O)N2CCOCC2)cc1C(=O)Nc1nc(-c2ccccn2)cs1	–	–	–	54.1	–	–
Cc1cc2c(cc1C)NC(C)CC(=O)N2 (configuration not stated)	–	·	–	–	–	·
COc1ccccc1/C=C\C(=O)NCC(=O)N/N=C/c1ccc(O)cc1O	–	–	–	52	–	–
O=C(CSc1nc(=O)n2ccccc2n1)N1CCCCCC1	–	–	–	–	–	–
COc1ccc(NC(=O)N(C)C[C@H]2Oc3c(NC(=O)Nc4ccc(C(F)(F)F)cc4)cccc3C(=O)N([C@H](C)CO)C[C@@H]2C)cc1	61.7	–	–	58.9	–	–
Cc1ccc(Cn2c(CCNc3nc(-c4ccc(Cl)c([N+](=O)[O-])c4)cs3)nc3cc(C(=O)NCCCO)ccc32)cc1	–	–	–	70	–	–
Cc1ccccc1C(NC(=O)C1CCN(Cc2ccc(Oc3ccccc3)cc2)CC1)c1ccsc1 (configuration not stated)	–	·	–	–	–	·
Cc1cc(C)nc(NC(=O)c2ccc(OC(C)C)cc2)n1	–	284.0	–	–	–	–

From PubChem BioAssay
